The nature of test [1]: NCI Yeast Anticancer Drug Screen. Data for the rad50 strain (AID 155).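 Note: 0% = growth of vehicle-only cultures of the same strain.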 The note with it: S. cerevisiae rad50 strain growth inhibition, stronger effect = higher value. An outline of the steps: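 Vehicle-treated cultures provide the reference for the growth inhibition reported for compound-exposed, repair-deficient yeast.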
Test [2] can be described thus: NCI Yeast Anticancer Drug Screen. Data for the mec2-1 strain (AID 157). The note with it: S. cerevisiae mec2-1 strain, stronger effect = higher value. In short, it runs like this:
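Mutant yeast (mec2-1) grown with compound; growth inhibition relative to vehicle control reported.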

A short description of test [3]: NCI Yeast Anticancer Drug Screen. Data for the sgs1 mgt1 strain (AID 161).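 Note: 0% = growth of cultures given vehicle only.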 The settings on record: S. cerevisiae sgs1 mgt1 strain, stronger effect = higher value. An outline of the steps: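 Percent growth inhibition was derived by comparing compound-exposed mutant yeast with vehicle-exposed cultures. The strain carries alterations in DNA damage repair.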
Test [4] is described as follows: NCI Yeast Anticancer Drug Screen. Data for the cln2 rad14 strain (AID 165).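 Note: 0% = growth equal to vehicle treated cultures.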 The settings on record: S. cerevisiae cln2 rad14 strain, stronger effect = higher value. In short, it runs like this:
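Readout is yeast growth inhibition versus vehicle-treated controls, using a strain with cln2 and rad14 alterations exposed to compound.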

The nature of test [5]: NCI Yeast Anticancer Drug Screen. Data for the bub3 strain (AID 167). The settings on record: S. cerevisiae bub3 mutant strain, stronger effect = higher value. An outline of the steps:
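Mutant yeast screening strain plus compound; vehicle-treated cultures serve as the 0% inhibition reference.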

The nature of test [6]: NCI Yeast Anticancer Drug Screen. Data for the mlh1 rad18 strain (AID 175). The note with it: S. cerevisiae mlh1 rad18 strain growth inhibition, stronger effect = higher value. In short, it runs like this: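 Genetically defined yeast (DNA repair-deficient) exposed to compounds; growth inhibition determined relative to vehicle.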
Setting [7] is: at 5.0 µM (retest, dose inferred, filed as 0.5).
Where [8] appears, read: at 50.0 µM (retest, dose inferred, filed as 5.0).

This is part of a sample that, as a whole, favours compounds with a hit. Of some 79,000 tested, about 15% had one in any assay. A number with no mark means an inactive call. Activity calls are given as the source filed them. Cut-off read from the data, not from the text of the source: active = growth inhibition above about 70%; inactive = the rest.

As to `CC(CCNCCC#N)CC(C)(C)C` (configuration not stated), the growth inhibition in test [1] (setting [7]) was 6%; in test [1] (setting [8]) it was 66%; in test [1] (at 50.0 µM) it was 76.9% (active); in test [2] (setting [7]) it was -4%; in test [2] (setting [8]), 32%; in test [2] (at 50.0 µM), 47.8%. Also, the growth inhibition in test [3] (setting [7]) was 9%; in test [3] (setting [8]), 43%; in test [3] (at 50.0 µM), 86.2% (active); in test [4] (setting [7]) it was 7%; in test [4] (setting [8]) it was 33%; in test [4] (at 50.0 µM) it was 48.5%. For the same molecule, the growth inhibition is 7% in test [5] (setting [7]); 47% in test [5] (setting [8]); 63% in test [5] (at 50.0 µM); 12% in test [6] (setting [7]); 66% in test [6] (setting [8]); 68.8% in test [6] (at 50.0 µM).

For the molecule `O=C(N=c1sc2ccccc2s1)N=c1sc2ccccc2s1`, the growth inhibition was 1% in test [1] (setting [7]); 10% in test [1] (setting [8]); 45.9% in test [1] (at 50.0 µM); 35% in test [2] (setting [7]); -14% in test [2] (setting [8]); -2.6% in test [2] (at 50.0 µM). The growth inhibition in test [3] (setting [7]) is 14%; in test [3] (setting [8]), -20%; in test [3] (at 50.0 µM) it was 47.6%; in test [4] (setting [7]), -32%; in test [4] (setting [8]), 6%; in test [4] (at 50.0 µM) it was 84% (active). The growth inhibition in test [5] (setting [7]) was -11%; in test [5] (setting [8]), 7%; in test [5] (at 50.0 µM) it was 29.6%; in test [6] (setting [7]), -20%; in test [6] (setting [8]), 10%; in test [6] (at 50.0 µM) it was 50%.

For the molecule `O=CNc1ccc2c(c1)Cc1cc(NC=O)ccc1-2`, the growth inhibition in test [1] (setting [7]) is -4%; in test [1] (setting [8]) it was 81% (active); in test [1] (at 50.0 µM), 91% (active); in test [2] (setting [7]), -3%; in test [2] (setting [8]) it was 25%; in test [2] (at 50.0 µM), 34.5%. Further, the growth inhibition was 18% in test [3] (setting [7]); 82% (active) in test [3] (setting [8]); 91.4% (active) in test [3] (at 50.0 µM); -34% in test [4] (setting [7]); 10% in test [4] (setting [8]); -6.85% in test [4] (at 50.0 µM). Also, the growth inhibition is 2% in test [5] (setting [7]); -9% in test [5] (setting [8]); 7.8% in test [5] (at 50.0 µM); 14% in test [6] (setting [7]); 79% (active) in test [6] (setting [8]); 74.2% (active) in test [6] (at 50.0 µM).

For `CCCCCCCCSCc1ccc(N)cc1`, the growth inhibition in test [1] (setting [7]) was 23%; in test [1] (setting [8]), 97% (active); in test [1] (at 50.0 µM), 89.7% (active); in test [2] (setting [7]), 12%; in test [2] (setting [8]) it was 98% (active); in test [2] (at 50.0 µM), 91.4% (active). For the same molecule, the growth inhibition is 37% in test [3] (setting [7]); 98% (active) in test [3] (setting [8]); 90.5% (active) in test [3] (at 50.0 µM); 39% in test [4] (setting [7]); 98% (active) in test [4] (setting [8]); 89.5% (active) in test [4] (at 50.0 µM). The growth inhibition in test [5] (setting [7]) was 51%; in test [5] (setting [8]), 98% (active); in test [5] (at 50.0 µM), 89% (active); in test [6] (setting [7]) it was 20%; in test [6] (setting [8]) it was 97% (active); in test [6] (at 50.0 µM) it was 89.6% (active).

For the molecule `CCCCCCCNc1ccc2c(cc1=O)C(NC(C)=O)CCc1cc(OC)c(OC)c(OC)c1-2` (configuration not stated), the growth inhibition in test [1] (setting [7]) is 17%; in test [1] (setting [8]), 96% (active); in test [1] (at 50.0 µM), 91.5% (active); in test [2] (setting [7]) it was 8%; in test [2] (setting [8]), 98% (active); in test [2] (at 50.0 µM), 16.8%. The growth inhibition in test [3] (setting [7]) is 9%; in test [3] (setting [8]), 99% (active); in test [3] (at 50.0 µM), 98.8% (active); in test [4] (setting [7]) it was 7%; in test [4] (setting [8]), 95% (active); in test [4] (at 50.0 µM), 30.8%. Besides, the growth inhibition is 4% in test [5] (setting [7]); 97% (active) in test [5] (setting [8]); 16.9% in test [5] (at 50.0 µM); 13% in test [6] (setting [7]); 97% (active) in test [6] (setting [8]); 7.55% in test [6] (at 50.0 µM).

For the molecule `N=C(N)c1ccc2oc3ccc(C(=N)N)cc3c(=O)c2c1`, the growth inhibition in test [1] (setting [7]) was 8%; in test [1] (setting [8]) it was 65%; in test [1] (at 50.0 µM), 57.8%; in test [2] (setting [7]), 3%; in test [2] (setting [8]), 70% (active); in test [2] (at 50.0 µM), 29.9%. The growth inhibition was 21% in test [3] (setting [7]); 76% (active) in test [3] (setting [8]); 65.5% in test [3] (at 50.0 µM); 11% in test [4] (setting [7]); 65% in test [4] (setting [8]); 71.8% (active) in test [4] (at 50.0 µM). The growth inhibition in test [5] (setting [7]) is -4%; in test [5] (setting [8]) it was 76% (active); in test [5] (at 50.0 µM), 38%; in test [6] (setting [7]), 10%; in test [6] (setting [8]), 77% (active); in test [6] (at 50.0 µM), 73.4% (active).

For the molecule `C[n+]1c(/C=C/c2ccc([N+](=O)[O-])cc2)ccc2ccccc21`, the growth inhibition in test [1] (setting [7]) was 6%; in test [1] (setting [8]), 85% (active); in test [1] (at 50.0 µM), 42%; in test [2] (setting [7]), -2%; in test [2] (setting [8]) it was 89% (active); in test [2] (at 50.0 µM) it was 60.8%. Also, the growth inhibition in test [3] (setting [7]) is 2%; in test [3] (setting [8]), 77% (active); in test [3] (at 50.0 µM), 69.7%; in test [4] (setting [7]), 12%; in test [4] (setting [8]), 77% (active); in test [4] (at 50.0 µM), 82.7% (active). In addition, the growth inhibition was -2% in test [5] (setting [7]); 92% (active) in test [5] (setting [8]); 11.7% in test [5] (at 50.0 µM); 16% in test [6] (setting [7]); 92% (active) in test [6] (setting [8]); 80.2% (active) in test [6] (at 50.0 µM).

As for `O=C1OC(=O)C2C3CCC(C3=C3CCCCC3)C12` (configuration not stated), the growth inhibition in test [1] (setting [7]) is -2%; in test [1] (setting [8]) it was 93% (active); in test [1] (at 50.0 µM) it was 35%; in test [2] (setting [7]) it was 7%; in test [2] (setting [8]), 95% (active); in test [2] (at 50.0 µM), 28.2%. Moreover, the growth inhibition in test [3] (setting [7]) was -1%; in test [3] (setting [8]) it was 58%; in test [3] (at 50.0 µM), 40%; in test [4] (setting [7]) it was 5%; in test [4] (setting [8]), 96% (active); in test [4] (at 50.0 µM), -8.55%. In addition, the growth inhibition in test [5] (setting [7]) is 5%; in test [5] (setting [8]), 95% (active); in test [5] (at 50.0 µM), 10.8%; in test [6] (setting [7]), -1%; in test [6] (setting [8]) it was 93% (active); in test [6] (at 50.0 µM) it was 36.8%.

Regarding `O=[N+]([O-])c1cccc2nc3ccccc3c(NCCO)c12`, the growth inhibition was 78% (active) in test [1] (setting [7]); 94% (active) in test [1] (setting [8]); 86.8% (active) in test [1] (at 50.0 µM); 84% (active) in test [2] (setting [7]); 98% (active) in test [2] (setting [8]); 92% (active) in test [2] (at 50.0 µM). In addition, the growth inhibition in test [3] (setting [7]) was 82% (active); in test [3] (setting [8]), 95% (active); in test [3] (at 50.0 µM) it was 91.5% (active); in test [4] (setting [7]), 89% (active); in test [4] (setting [8]), 96% (active); in test [4] (at 50.0 µM), 92% (active). Moreover, the growth inhibition in test [5] (setting [7]) was 28%; in test [5] (setting [8]) it was 94% (active); in test [5] (at 50.0 µM) it was 87.2% (active); in test [6] (setting [7]), 89% (active); in test [6] (setting [8]), 96% (active); in test [6] (at 50.0 µM), 86.6% (active).

Source of the values: PubChem BioAssay (NCI).
